This note sets out measurements from PubChem BioAssay.

Activity calls are given as the source filed them.

One test deals with wheat germ agglutinin (Triticum aestivum), Alexa647-labelled. Kind of test: wheat germ agglutinin binders on compound microarrays, profiling panel, artefact control for SMM control-protein annotation, biochemical, small-molecule microarray, 635/667 nm fluorescence (AID 1140).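 Also: score merges 667 nm feature emission with signal to noise over triplicate slides.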 To be noted: WGA-A647 binding, 635 nm fluorescence, higher = more signal.
`COC(=O)[C@@H]1N=C(c2ccc(OCCCO)cc2)O[C@@H]1C` gave a composite z-score of -0.257.
The same measure, in the same setting: as for `C=C[C@H]1C(C(=O)OCC)=CC[C@@H](c2ccccc2)N1S(=O)(=O)c1ccc(C)cc1`, the figure is 0.677.
As to `CC(c1ccccc1)C(O)C1C=CC2C(=O)N(C)C(=O)C2N1Nc1ccccc1` (stereo not given), the composite z-score is 1.21.
Still for that read-out and setting: as for `NC(=O)NCC#Cc1ccc2c(c1)[C@]1(C(=O)N2)[C@H](c2ccccc2OCCO)N2[C@H](c3ccccc3)[C@H](c3ccccc3)OC(=O)[C@H]2[C@@H]1C(=O)NC[C@H](O)c1ccccc1`, the figure is 0.91; as for `CCCCC[C@H]1OC[C@@]23C=C(Br)[C@@H](CC12)[C@@]1(CO1)C3=O` (stereo not given in full), -0.407; as for `CCC#CCN(Cc1ccccc1Br)[C@H](/C=C/C1CC1)[C@@H](O)Cc1ccccc1`, -0.366.
The same measure, in the same setting: as for `COC(=O)C(CC#Cc1ccc2c(c1)[C@]1(C(=O)N2)[C@H](c2ccc(O)cc2)N2[C@H](c3ccccc3)[C@H](c3ccccc3)OC(=O)[C@H]2[C@@H]1C(=O)NC[C@H](O)c1ccccc1)C(=O)OC`, the figure is 0.9; as for `CCCCC(O)C1C=CC2C(=O)N(C)C(=O)C2N1N(c1ccccc1)c1ccccc1` (stereo not given), 1.21; as for `O=C1[C@H]2C=C(I)[C@H](C[C@@H]2OCCOCCO)[C@@]12CO2`, -0.12.
Still for that read-out and setting: for `C=CC[C@]1(C(=O)N2CCCCC2)N=C(c2ccc(OCCCO)cc2)O[C@H]1c1ccccc1CN=[N+]=[N-]` the value was 0.657.
With `COC(=O)[C@@]1(Cc2ccc(OC)cc2)[C@H]2c3cc(C(=O)N4CCCC4)n(CCO)c3C[C@H]2CN1C(=O)c1ccccc1`, the composite z-score worked out at 1.03.
`C=CC[C@]1(C(=O)N2CCOCC2)COC(c2ccc(OCCCO)cc2)=N1` had a composite z-score of 0.959.
Same read-out and setting: for `CN(C)C(=O)[C@]1(CCC(=O)OC(C)(C)C)N=C(c2ccc(OCCCO)cc2)O[C@@H]1c1ccccc1CN=[N+]=[N-]` the value was 1.42; for `CO[C@H]1O[C@H](CO)[C@@H](OC(=O)Nc2ccc3c(c2)OCO3)[C@H](OC(=O)Nc2ccc3c(c2)OCO3)[C@@H]1OC(=O)Nc1ccc2c(c1)OCO2`, 0.682.
Still for that read-out and setting: for `C=C[C@@H](OC)[C@H](OC(=O)Nc1ccc(OC)cc1)c1ccc(O)c(F)c1` the value was -0.251; for `COC(=O)c1c(CC[C@@H](CO)NC(=O)N[C@@H](C)Cn2cc(-c3ccccn3)nn2)oc(C(C)=O)c1C(=O)OC`, 0.184; for `CCCC[C@@H](O)C1=C(COC)C[C@H]2C(=O)N(Cc3ccccc3)C(=O)[C@H]2[C@H]1CO`, 1.13.
On to `CCCN1C(=O)[C@]2(Cc3ccccc31)N=C(c1ccc(OCCCO)cc1)O[C@@H]2c1ccccc1`, for which the composite z-score turned out to be 1.11.
The molecule `CCOC(=O)C[C@H]1[C@H](OC(=O)c2ccc(C(=O)c3ccccc3)cc2)[C@@H](NC(=O)C2CCCCC2)c2cc(OCCCO)ccc2N1C(=O)c1ccc2ccccc2n1` showed a composite z-score of 0.0469.
The same measure, in the same setting: as for `COc1cccc(C)c1NC(=O)O[C@H]1[C@H](OC(=O)Nc2ccc3c(c2)OCO3)[C@@H](OC(=O)Nc2ccc3c(c2)OCO3)[C@@H](OC)O[C@@H]1CO`, the figure is 1.15.
Same read-out and setting: as for `CC(C)(C)OC(=O)COc1cccc(C(=O)CCN2CCOCC2)c1`, the figure is -0.0945; as for `CC(C)NC(=O)[C@@]1(C)c2ccccc2C(=O)N(Cc2ccc(OC(F)(F)F)cc2)[C@H]1c1ccc(CO)cc1`, -0.641.
Still for that read-out and setting: for `COc1cc2c(cc1O)C(c1cccs1)N(Cc1cc3c(cc1Br)OCO3)CC2` (stereo not given) the value was 0.544; for `CCCCNC(=O)c1ccc(C#CC(C)(C)C)c(OC(C)=O)c1`, 0.64; for `CCCC1(C(=O)OC)C=C2C(=C(C)C(=O)C2C)CN1` (stereo not given), 0.594.
In the case of `O=C(C1N=C(c2ccc(OCCCO)cc2)N(c2ccccc2)O1)N1CCCCC1` (stereo not given), the composite z-score worked out at 1.31.
The same measure, in the same setting: as for `CCCCN1CC=CC23O[C@@H]4/C=C\CCC(C)OC(=O)C4[C@H]2C(=O)N(CCCO)[C@@H]3C1=O` (stereo not given in full), the figure is -0.588; as for `Cc1ccc(S[C@]2(C(=O)NCC(F)(F)F)CC(=O)N(Cc3cc(C(F)(F)F)cc(C(F)(F)F)c3)[C@@H]2c2ccc(CO)cc2)cc1`, -0.744.
With `COC(=O)[C@@]1(Cc2ccc(F)cc2)[C@H]2c3cc(C(=O)N(C)C)n(CCc4ccc(OC)c(Br)c4)c3C[C@H]2CN1C(=O)c1ccccc1`, the composite z-score is 0.187.
`O=C(NCCN1CCOCC1)[C@@H]1c2ccccc2C(=O)N(Cc2ccccc2Cl)[C@H]1c1ccc(CO)cc1` yielded a composite z-score of 0.0616.
On to `CCCCCN1CC=CC23O[C@@H]4/C=C\CCCOC(=O)C4[C@H]2C(=O)N(C(C)CO)[C@@H]3C1=O` (stereo not given in full), for which the composite z-score came to 0.916.
As to `COc1ccc(CCNC(=O)[C@@H]2c3ccccc3C(=O)N(C3CCCCC3)[C@H]2c2ccc(CO)cc2)cc1`, the composite z-score amounted to 0.771.
On to `C=CCNC(=O)[C@H]1[C@@H]2C(=O)O[C@@H](c3ccccc3)[C@@H](c3ccccc3)N2[C@@H](c2ccccc2OCCO)[C@]12C(=O)N(C(=O)OCCOC)c1ccc(C#CC3(O)CCCCCC3)cc12`, for which the composite z-score came out at 0.763.
The same measure, in the same setting: for `C#Cc1cc2ccccc2oc1=O` the value was -1.12; for `CCCC=C(CCC)[C@@H](NS(=O)(=O)CC12CCC(CC1=O)C2(C)C)c1ccc(C(=O)OC)cc1` (stereo not given in full), 0.301.

For another test, the target named is Luciferin 4-monooxygenase (Photinus pyralis) (UniProt P08659). In words: firefly luciferase enzyme inhibitors, primary screen, biochemical, luminescence, purified enzyme, 2006 set (AID 1141).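 Also: cell-free assay with purified firefly luciferase at 100 ng per well in PBS; test concentration not given here.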 To be noted: SteadyGlo luminescence, 30 min, higher = more signal, called active from +8 up or from −8 down.
Chain of Luciferin 4-monooxygenase (Photinus pyralis) (P08659 whole entry, looked up): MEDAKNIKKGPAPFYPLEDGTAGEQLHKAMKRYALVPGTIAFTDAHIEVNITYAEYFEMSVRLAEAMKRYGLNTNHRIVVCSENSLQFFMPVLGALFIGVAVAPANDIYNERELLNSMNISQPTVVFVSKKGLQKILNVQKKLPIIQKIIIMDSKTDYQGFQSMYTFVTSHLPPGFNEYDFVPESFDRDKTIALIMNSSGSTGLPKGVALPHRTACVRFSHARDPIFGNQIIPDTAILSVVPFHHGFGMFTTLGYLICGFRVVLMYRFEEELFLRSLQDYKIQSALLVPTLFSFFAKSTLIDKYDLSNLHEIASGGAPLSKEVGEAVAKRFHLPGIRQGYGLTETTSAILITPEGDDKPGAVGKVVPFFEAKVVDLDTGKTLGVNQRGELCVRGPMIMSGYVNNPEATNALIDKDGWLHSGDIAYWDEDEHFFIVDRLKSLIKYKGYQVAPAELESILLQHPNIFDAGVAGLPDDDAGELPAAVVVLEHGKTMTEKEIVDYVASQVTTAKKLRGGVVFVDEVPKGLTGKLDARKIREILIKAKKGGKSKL
Regarding `COC(=O)[C@@H]1N=C(c2ccc(OCCCO)cc2)O[C@@H]1C`, the z-score was -13.8 (active).
In the case of `C=C[C@H]1C(C(=O)OCC)=CC[C@@H](c2ccccc2)N1S(=O)(=O)c1ccc(C)cc1`, the z-score is 0.26 (inactive).
Still for that read-out and setting: for `CC(c1ccccc1)C(O)C1C=CC2C(=O)N(C)C(=O)C2N1Nc1ccccc1` (stereo not given) the value was 0.206 (inactive); for `NC(=O)NCC#Cc1ccc2c(c1)[C@]1(C(=O)N2)[C@H](c2ccccc2OCCO)N2[C@H](c3ccccc3)[C@H](c3ccccc3)OC(=O)[C@H]2[C@@H]1C(=O)NC[C@H](O)c1ccccc1`, 0.896 (inactive); for `CCCCC[C@H]1OC[C@@]23C=C(Br)[C@@H](CC12)[C@@]1(CO1)C3=O` (stereo not given in full), -0.0658 (inactive).
For `CCC#CCN(Cc1ccccc1Br)[C@H](/C=C/C1CC1)[C@@H](O)Cc1ccccc1`, the z-score was 0.619 (inactive).
Regarding `COC(=O)C(CC#Cc1ccc2c(c1)[C@]1(C(=O)N2)[C@H](c2ccc(O)cc2)N2[C@H](c3ccccc3)[C@H](c3ccccc3)OC(=O)[C@H]2[C@@H]1C(=O)NC[C@H](O)c1ccccc1)C(=O)OC`, the z-score was 0.314 (inactive).
Same read-out and setting: for `CCCCC(O)C1C=CC2C(=O)N(C)C(=O)C2N1N(c1ccccc1)c1ccccc1` (stereo not given) the value was -0.004 (inactive); for `O=C1[C@H]2C=C(I)[C@H](C[C@@H]2OCCOCCO)[C@@]12CO2`, 0.818 (inactive); for `C=CC[C@]1(C(=O)N2CCCCC2)N=C(c2ccc(OCCCO)cc2)O[C@H]1c1ccccc1CN=[N+]=[N-]`, 0.498 (inactive).
The same measure, in the same setting: as for `COC(=O)[C@@]1(Cc2ccc(OC)cc2)[C@H]2c3cc(C(=O)N4CCCC4)n(CCO)c3C[C@H]2CN1C(=O)c1ccccc1`, the figure is 1.01 (inactive).
Same read-out and setting: as for `C=CC[C@]1(C(=O)N2CCOCC2)COC(c2ccc(OCCCO)cc2)=N1`, the figure is 0.566 (inactive); as for `CN(C)C(=O)[C@]1(CCC(=O)OC(C)(C)C)N=C(c2ccc(OCCCO)cc2)O[C@@H]1c1ccccc1CN=[N+]=[N-]`, -0.703 (inactive).
As for `CO[C@H]1O[C@H](CO)[C@@H](OC(=O)Nc2ccc3c(c2)OCO3)[C@H](OC(=O)Nc2ccc3c(c2)OCO3)[C@@H]1OC(=O)Nc1ccc2c(c1)OCO2`, the z-score was -9.67 (active).
Take `C=C[C@@H](OC)[C@H](OC(=O)Nc1ccc(OC)cc1)c1ccc(O)c(F)c1`: the z-score was -3.89 (inactive).
Same read-out and setting: for `COC(=O)c1c(CC[C@@H](CO)NC(=O)N[C@@H](C)Cn2cc(-c3ccccn3)nn2)oc(C(C)=O)c1C(=O)OC` the value was 0.641 (inactive).
For `CCCC[C@@H](O)C1=C(COC)C[C@H]2C(=O)N(Cc3ccccc3)C(=O)[C@H]2[C@H]1CO`, the z-score was -0.903 (inactive).
Same read-out and setting: as for `CCCN1C(=O)[C@]2(Cc3ccccc31)N=C(c1ccc(OCCCO)cc1)O[C@@H]2c1ccccc1`, the figure is -0.133 (inactive); as for `CCOC(=O)C[C@H]1[C@H](OC(=O)c2ccc(C(=O)c3ccccc3)cc2)[C@@H](NC(=O)C2CCCCC2)c2cc(OCCCO)ccc2N1C(=O)c1ccc2ccccc2n1`, 0.425 (inactive); as for `COc1cccc(C)c1NC(=O)O[C@H]1[C@H](OC(=O)Nc2ccc3c(c2)OCO3)[C@@H](OC(=O)Nc2ccc3c(c2)OCO3)[C@@H](OC)O[C@@H]1CO`, -5.18 (inactive).
The same measure, in the same setting: as for `CC(C)(C)OC(=O)COc1cccc(C(=O)CCN2CCOCC2)c1`, the figure is -2.13 (inactive).
`CC(C)NC(=O)[C@@]1(C)c2ccccc2C(=O)N(Cc2ccc(OC(F)(F)F)cc2)[C@H]1c1ccc(CO)cc1`: the z-score is -0.183 (inactive).
Regarding `COc1cc2c(cc1O)C(c1cccs1)N(Cc1cc3c(cc1Br)OCO3)CC2` (stereo not given), the z-score is -0.657 (inactive).
On the same count and under the same terms, for `CCCCNC(=O)c1ccc(C#CC(C)(C)C)c(OC(C)=O)c1` the value was 0.856 (inactive); for `CCCC1(C(=O)OC)C=C2C(=C(C)C(=O)C2C)CN1` (stereo not given), 2.26 (inactive); for `O=C(C1N=C(c2ccc(OCCCO)cc2)N(c2ccccc2)O1)N1CCCCC1` (stereo not given), -10.6 (active).
Regarding `CCCCN1CC=CC23O[C@@H]4/C=C\CCC(C)OC(=O)C4[C@H]2C(=O)N(CCCO)[C@@H]3C1=O` (stereo not given in full), the z-score was 0.821 (inactive).
Take `Cc1ccc(S[C@]2(C(=O)NCC(F)(F)F)CC(=O)N(Cc3cc(C(F)(F)F)cc(C(F)(F)F)c3)[C@@H]2c2ccc(CO)cc2)cc1`: the z-score was -0.46 (inactive).
With `COC(=O)[C@@]1(Cc2ccc(F)cc2)[C@H]2c3cc(C(=O)N(C)C)n(CCc4ccc(OC)c(Br)c4)c3C[C@H]2CN1C(=O)c1ccccc1`, the z-score was -0.499 (inactive).
As to `O=C(NCCN1CCOCC1)[C@@H]1c2ccccc2C(=O)N(Cc2ccccc2Cl)[C@H]1c1ccc(CO)cc1`, the z-score was 0.645 (inactive).
Still for that read-out and setting: for `CCCCCN1CC=CC23O[C@@H]4/C=C\CCCOC(=O)C4[C@H]2C(=O)N(C(C)CO)[C@@H]3C1=O` (stereo not given in full) the value was -0.179 (inactive); for `COc1ccc(CCNC(=O)[C@@H]2c3ccccc3C(=O)N(C3CCCCC3)[C@H]2c2ccc(CO)cc2)cc1`, -0.323 (inactive).
Same read-out and setting: for `C=CCNC(=O)[C@H]1[C@@H]2C(=O)O[C@@H](c3ccccc3)[C@@H](c3ccccc3)N2[C@@H](c2ccccc2OCCO)[C@]12C(=O)N(C(=O)OCCOC)c1ccc(C#CC3(O)CCCCCC3)cc12` the value was -1.64 (inactive); for `C#Cc1cc2ccccc2oc1=O`, -2.39 (inactive).
The same measure, in the same setting: as for `CCCC=C(CCC)[C@@H](NS(=O)(=O)CC12CCC(CC1=O)C2(C)C)c1ccc(C(=O)OC)cc1` (stereo not given in full), the figure is 2.15 (inactive).
